Cruzain Triton = inhibitors of Trypanosoma cruzi cruzain with detergent. P25779. purified cruzain, Z-FR-AMC fluorescence, 0.01% Triton. Potency, µM, actives largely listed as inhibitors. 200,000 tested, 0.43% active; note: nearly all actives have a fitted effect of over 40% in size
Target sequence (P25779 123-467 limits assumed): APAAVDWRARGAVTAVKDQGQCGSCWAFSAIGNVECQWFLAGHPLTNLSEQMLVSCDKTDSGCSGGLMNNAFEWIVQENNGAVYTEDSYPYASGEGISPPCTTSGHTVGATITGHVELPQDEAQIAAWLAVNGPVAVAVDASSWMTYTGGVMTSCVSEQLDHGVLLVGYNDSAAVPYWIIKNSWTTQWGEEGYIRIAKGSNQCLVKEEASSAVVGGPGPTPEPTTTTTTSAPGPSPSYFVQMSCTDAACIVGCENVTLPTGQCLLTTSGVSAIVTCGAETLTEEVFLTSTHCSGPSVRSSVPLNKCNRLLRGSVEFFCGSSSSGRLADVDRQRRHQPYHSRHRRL
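15 min RT preincubation of 1.5 nM cruzain with compound, then 2 uM Z-FR-AMC added; kinetic AMC fluorescence, 60 s delta. Triton X-100 0.01%, pH 5.5.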
Cruzain inh noDet = inhibitors of Trypanosoma cruzi cruzain without detergent. P25779. purified cruzain, Z-FR-AMC fluorescence, no detergent. Potency, µM, most hits filed as inhibitors. 200,000 tested, 2.3% active. AID 1476; note: nearly all actives have a fitted effect of over 40% in size
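Detergent-free condition (0.00005% Triton X-100) in acetate buffer pH 5.5 with DTT. 1.5 nM enzyme and compound were pre-mixed 15 min, then 2 uM Z-FR-AMC substrate added; reaction progress from fluorescence change between first and third reads (60 s).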
Numbers stand for hits. Shown are actives, neighbours in structure and some others; about 2.5% of the full set was active somewhere. Calls come from the whole dose curve; as a rule, active = well fitted curve in the direction sought with a large enough effect; inconclusive = small, poorly fitted or top-dose-only effect, or another doubt; inactive = no such curve, though single readings can be large; an effect the other way counts as inactive or inconclusive.

`COc1ccc(-c2nnc(NC(=O)c3ccc(S(=O)(=O)N4CCc5ccccc5C4)cc3)o2)cc1` gave Cruzain Triton inactive and Cruzain inh noDet inactive.
Screening Cc1cc(C)cc(NC(=O)Cn2c(=O)n(C(C)C)c(=O)c3oc4ccccc4c32)c1 returned Cruzain Triton inactive and Cruzain inh noDet inactive.
Screening O=C1C2C3C=CC(C4CC34)C2C(=O)N1/N=C/c1ccc(-c2cccc([N+](=O)[O-])c2)o1 (stereo unspecified) returned Cruzain Triton inactive and Cruzain inh noDet 25.1µM.
Cc1cccc(C)c1NC(=O)Cn1cnc2c(=O)n(C)c(=O)n(C)c21 was read as Cruzain Triton inactive and Cruzain inh noDet inactive.
For CCCCNC(=O)c1cc2c(=O)n3cccc(C)c3nc2n(Cc2ccncc2)c1=N the results were Cruzain Triton 22.4µM and Cruzain inh noDet inconclusive.
Screening CCSc1nnc(NC(=O)COc2ccccc2)s1 returned Cruzain Triton inactive and Cruzain inh noDet inconclusive.
COc1ccccc1/C=C/C(=C1/C(=O)N(c2ccccc2)N=C1C)c1ccc(C)cc1 was read as Cruzain Triton inactive and Cruzain inh noDet 25µM.
`O=[N+]([O-])c1cc(C(F)(F)F)ccc1-n1nnc2ccccc21` gave Cruzain Triton inactive and Cruzain inh noDet inactive.
For Cc1ccc(CSC2=Nc3ccccc3C3=NC(CC(=O)NC4CCCCC4)C(=O)N23)cc1 (stereo unspecified) the results were Cruzain Triton inactive and Cruzain inh noDet inactive.
Screening COc1ccccc1-c1noc(-c2ccc(NCc3cccnc3)c([N+](=O)[O-])c2)n1 returned Cruzain Triton inactive and Cruzain inh noDet inconclusive.
For Cc1ccc(C(=O)NCc2ccccc2)cc1NC(=O)c1nsc2ccccc12 the results were Cruzain Triton inactive and Cruzain inh noDet inconclusive.
Screening COc1ccc(-c2cc(C(=O)Nc3sc4c(c3C(N)=O)CCC(C)C4)no2)cc1 (stereo unspecified) returned Cruzain Triton inactive and Cruzain inh noDet inactive.
CCOC(=O)c1c(Nc2ccc(Cl)cc2)sc(/C=C2\C=Nc3ccccc32)c1O was read as Cruzain Triton inactive and Cruzain inh noDet 7.94µM.
For CC(/C=C/C=C(C)/C=C/C(=O)O)=C\C=C\C=C(C)\C=C\C=C(C)\C=C\C(=O)O the results were Cruzain Triton inactive and Cruzain inh noDet inconclusive.
For COc1cc2c(cc1NC(=O)c1cccc([N+](=O)[O-])c1)oc1ccccc12 the results were Cruzain Triton inactive and Cruzain inh noDet 15.8µM.
For COc1ccc(/C=N/NC(=S)Nc2ccccc2)cc1COc1ccccc1F the results were Cruzain Triton inactive and Cruzain inh noDet 12.6µM.
For Cc1ccc(C(=O)NCC(c2ccco2)S(=O)(=O)c2ccccc2)cc1C (stereo unspecified) the results were Cruzain Triton inactive and Cruzain inh noDet inactive.
CCOc1ccc(-c2nc3c(C#N)c[nH]n3c2NC2CCCC2)cc1 was read as Cruzain Triton inactive and Cruzain inh noDet inactive.
`COc1ccc(CNC(=O)/C(C#N)=C2\N=C(NC(=O)c3cccs3)c3ccccc32)cc1` gave Cruzain Triton inactive and Cruzain inh noDet 25µM.
`O=C1C=C(Nc2ccc(Cl)cc2)C(=O)N1c1ccc(Cl)cc1` gave Cruzain Triton inactive and Cruzain inh noDet 6.31µM.
For CCOc1ccc(/C=N/NC(=O)Cc2csc(Nc3cccc(C(F)(F)F)c3)n2)c(OCC)c1 the results were Cruzain Triton inactive and Cruzain inh noDet inconclusive.
`CCOc1ccc(-c2cccc(NS(=O)(=O)c3c(C)cc(C)cc3C)c2)nn1` gave Cruzain Triton inactive and Cruzain inh noDet inactive.
Screening CCc1ccc(NC(=O)CCn2c(-c3ccc(OC)cc3)cc(C(C)=O)c2C)cc1 returned Cruzain Triton inactive and Cruzain inh noDet inactive.
Screening Cc1cccc(OCc2nnc(NC(=O)c3cccs3)s2)c1 returned Cruzain Triton inactive and Cruzain inh noDet 13µM.
Screening Cc1ccc(C)c2sc(NC(=O)c3ccc(N4CCCCC4)c([N+](=O)[O-])c3)nc12 returned Cruzain Triton inactive and Cruzain inh noDet 7.94µM.
`O=C(Nc1ccc2ccccc2c1)c1cn(-c2ccccc2)nc1-c1cccs1` gave Cruzain Triton inactive and Cruzain inh noDet 20µM.
`CCCc1nc(C(C)(C)O)c(C(=O)OCc2oc(=O)oc2C)n1Cc1ccc(-c2ccccc2-c2nn[nH]n2)cc1` gave Cruzain Triton inactive and Cruzain inh noDet inconclusive.
For O=C(CSc1nc2ccccc2s1)N1c2ccccc2Sc2ccccc21 the results were Cruzain Triton inactive and Cruzain inh noDet 16µM.
Screening COc1ccc(C)cc1NC(=O)C(OC(=O)c1ccc([N+](=O)[O-])o1)c1ccccc1 (stereo unspecified) returned Cruzain Triton inactive and Cruzain inh noDet inconclusive.
`CC(C)CNS(=O)(=O)c1cc(C(=O)OCC(=O)c2ccc3c(c2)OCCO3)c(Cl)cc1Cl` gave Cruzain Triton inactive and Cruzain inh noDet inconclusive.
`CC(C)COC(=O)c1ccccc1C(=O)OCC(C)C` gave Cruzain Triton inactive and Cruzain inh noDet inactive.
Screening COc1ccc(C(CC(=O)NCc2ccccc2)N2Cc3ccccc3C2=O)cc1 (stereo unspecified) returned Cruzain Triton inactive and Cruzain inh noDet inactive.
COc1cccc(/C=N/NC(=O)c2ccc(-c3ccccc3)cc2)c1O was read as Cruzain Triton inactive and Cruzain inh noDet 16µM.
O=C(Nc1ccc(OCc2cc(=O)n3c4c(sc3n2)CCCC4)cc1)c1ccccc1 was read as Cruzain Triton inactive and Cruzain inh noDet inactive.
For CNC(=O)CN1C(=O)COc2ccc(S(=O)(=O)N3CCC(C)CC3)cc21 the results were Cruzain Triton inactive and Cruzain inh noDet inactive.
Screening Cc1cc(C(=O)NC2=NCCS2)cs1 returned Cruzain Triton inactive and Cruzain inh noDet inactive.
For CC(C)c1ccc(S(=O)(=O)c2nnn3c2nc(NCCc2ccccc2)c2sccc23)cc1 the results were Cruzain Triton inactive and Cruzain inh noDet 10µM.
`CC(C)(CC(=O)Nc1ccccc1)C(=O)O` gave Cruzain Triton inactive and Cruzain inh noDet inactive.
`Cc1noc(C)c1S(=O)(=O)NCCc1csc2nc(-c3ccc(Cl)cc3)nn12` gave Cruzain Triton inactive and Cruzain inh noDet inconclusive.
CCc1ccc(-c2cc(-c3n[nH]c(=S)n3CC)c3ccccc3n2)cc1 was read as Cruzain Triton inactive and Cruzain inh noDet 16µM.
`CCc1ccc(CNC(=O)c2ccc3c(c2)c(C)c(C)n3Cc2ccccc2)cc1` gave Cruzain Triton inactive and Cruzain inh noDet 31.6µM.
For O=C1N/C(=C/c2cccn2-c2ccccc2)C(=O)N1Cc1ccc(F)cc1 the results were Cruzain Triton inactive and Cruzain inh noDet 12.6µM.
For CCOc1ccc(C(=O)c2cn(CC(=O)Nc3ccc(F)cc3)c3cc4c(cc3c2=O)OCCO4)cc1 the results were Cruzain Triton inactive and Cruzain inh noDet inconclusive.
CC(C)c1ccc(NC(=O)Cn2c(=O)n(Cc3nc(-c4ccccc4)no3)c(=O)c3cc4c(cc32)OCO4)cc1 was read as Cruzain Triton inactive and Cruzain inh noDet 13µM.
COCCCNC(=O)c1c(NC(=O)Cc2coc3c(C)c(C)ccc23)sc2c1CCCC2 was read as Cruzain Triton inactive and Cruzain inh noDet inactive.
For Cc1cc(C)n2nc(-c3ccc(F)cc3)nc2n1 the results were Cruzain Triton inactive and Cruzain inh noDet inactive.
`O=C(Nc1ccc2nc(-c3ccccc3)[nH]c2c1)c1ccco1` gave Cruzain Triton inactive and Cruzain inh noDet inactive.
For COc1cccc(Cn2c(C)c(CNCc3ccccc3Cl)c(C(=O)O)c2C)c1 the results were Cruzain Triton inactive and Cruzain inh noDet inactive.
For Cc1ccc2c(=O)c(C(=O)c3ccccc3)cn(CC(=O)NCc3ccccc3)c2n1 the results were Cruzain Triton inactive and Cruzain inh noDet inactive.
`NNC(N)=S` gave Cruzain Triton inactive and Cruzain inh noDet inactive.
`CCc1c(O)c2c(c(O)c1C(C)=O)C(=O)c1c(cc(O)c(C(=O)O)c1C(=O)O)C2=O` gave Cruzain Triton inactive and Cruzain inh noDet inactive.
